Measurements: PubChem BioAssay (NCI)
Compounds without any hit were thinned out: in the full panel of roughly 83,000, 20% have a hit.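 Results are percent growth after 48 hours of single-concentration exposure. 100 means growth as in untreated cells, lower positive values show inhibition; negative values down to -100 show cell death.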 Activity calls are given as the source filed them.

Each compound was assayed on TK-10 renal (assay: NCI-60 one-dose screen, 48 h (100 = growth as untreated, 0 = no growth, -100 = all killed)). Settings: 10 µM unless noted.
Experimental: Growth inhibition of the TK-10 human tumor cell line is measured as a screen for anti-cancer activity. Cells are grown in 96 well plates and exposed to the test compound for 48 hours. Compounds are tested at a single concentration, which is 10^-5 M for most compounds. The reported endpoint is percent growth (GI% or GIPRCNT), where numbers from 0 - 100% represent growth inhibition, and numbers from -100% - 0 represent cell death. For example, a value of 40 represents 60% growth inhibition. A value of 0 means no net growth occurred over the course of the experiment. A value of -40 indicates 40% of cells at the beginning of the experiment died by the end of the experiment. A value of -100 means all cells are dead at the end of the experiment.
NCI-60 Human Tumor Cell Lines Screen was performed using the standard one-dose NCI protocol, which is described in more detail at https://dtp.cancer.gov/discovery_development/nci-60/default.htm.
Compounds with GIPRCNT values below 10 were considered active. Activity score was based on GIPRCNT using the following formula: […]
Score is 0 for GIPRCNT values of 100 or above, 50 for GIPRCNT values of 0, and 100 for GIPRCNT values of -100.

| Compound | growth |
| --- | --- |
| O=[N+]([O-])c1cc([N+](=O)[O-])c(Cl)c(Cl)c1Cl | -99.5% (active) |
| OC1CCCCC1N1CCC(c2ccccc2)CC1 (stereo not given) | 99% (inactive) |
| Cc1ccc(C[As+](c2ccccc2)(c2ccccc2)c2ccccc2)cc1 | 16.9% (inactive) |
| CC(C)N=C(NC(C)C)N1CC1 | 122% (inactive) |
| O=C(N/N=C/c1ccc(N(CCCl)CCCl)cc1)c1cc(=O)[nH]c(=O)[nH]1 | 109% (inactive) |
| O=C(NCCNC(=O)c1ccc([As](O)O)cc1)c1ccc([As](O)O)cc1 | 111% (inactive) |
| CC(C)(C)NCC(O)c1ccccc1Cl (stereo not given) | 17.3% (inactive) |
| O=[N+]([O-])c1ccc(/C=C/C=C/c2ccc(S(=O)(=O)F)cc2)c(Cl)c1 | 108% (inactive) |
| C/C(=N/OC(=O)N(C)C)c1cc(Cl)ccc1Cl | 97.7% (inactive) |
| Cc1cccc(N(C)c2cccc3c2C(=O)[Se]C3)c1C | 62.8% (inactive) |
| ClCCN(CCCl)c1nc(Cl)c(C2CC(c3ccccc3)=NN2c2ccccc2)s1 (stereo not given) | 108% (inactive) |
| Cc1cccc(N=C2c3cc([N+](=O)[O-])ccc3-c3c2cc([N+](=O)[O-])cc3[N+](=O)[O-])c1 | 56.1% (inactive) |
| C1CN1c1nc(N2CC2)nc(N2CC2)n1 | 78.3% (inactive) |
| COc1cc(C2(C#N)CCN(C)CC2)cc(OC)c1OC | 108% (inactive) |
| COc1ccc(/C=C\c2cc(OC)c(OC)c(OC)c2)cc1N/C=C\C(=O)c1c[nH]c2ccccc12 | 60.1% (inactive) |
| CC1COC(=O)C1 (stereo not given) | 100% (inactive) |
| COc1cccc2c1C(=O)c1c(O)c3c(c(O)c1C2=O)CC(O)(/C(C)=N/NC(=O)CCC(=O)N/N=C(\C)C1(O)Cc2c(O)c4c(c(O)c2C(OC2CC(N)C(O)C(C)O2)C1)C(=O)c1c(OC)cccc1C4=O)CC3OC1CC(N)C(O)C(C)O1 (stereo not given) | -43.1% [5 µM] (active) |
| O=S(=O)(O)c1ccc(-c2ccc([As](=O)(O)O)cc2)cc1 | 95.5% (inactive) |
| COc1ccc(C2=NN(c3ccccc3)C(c3sc(N(CCCl)CCCl)nc3Cl)C2)cc1 (stereo not given) | 117% (inactive) |
| NC(=O)C(Cl)Cl | 98.7% (inactive) |

| Compound | growth |
| --- | --- |
| COC(=O)C1CC2c3ccccc3C1c1ccccc12 (stereo not given) | 107% (inactive) |
| O=C1NC(=S)NC(=O)C1=Cc1ccccc1 | 182% (inactive) |
| COc1ccc(NP2(=O)OCC(C)(N)CO2)cc1 (stereo not given) | 93.2% (inactive) |
| CCN(CC)CCOc1c(C(C)C)cccc1C(C)C | 110% (inactive) |
| CNC(=O)O/N=C(/C)c1ccc(Cl)cc1 | 91.6% (inactive) |
| Cc1nnc([S-])s1.[Au+].c1ccc([PH+](c2ccccc2)c2ccccc2)cc1 | -61.5% (active) |
| O=C(CCF)c1ccc(O)cc1 | 106% (inactive) |
| Cc1cc(N(CCCl)CCCl)ccc1C=Nc1ccc2ccccc2c1 | 73% (inactive) |
| N#Cc1ncc(/N=C/c2ccc(N(CCCl)CCCl)cc2)s1 | 92.8% (inactive) |
| CCN(CC)c1ccc(C=C2C(=O)NC(=S)NC2=O)cc1 | 108% (inactive) |
| Cc1cc(C)nc(C)c1.[Cl][Hg][Cl] | 108% (inactive) |
| O=C(CCc1ccco1)NC1CCN(CC2(c3ccc(Cl)cc3)CCC2)CC1 | -0.211% (active) |
| O1[As]2O[As]3O[As]1O[As](O2)O3 | 3.92% (active) |
| CCCCCN(CCCCC)CC(O)c1ccc(C)c(Cl)c1 (stereo not given) | 98.5% (inactive) |
| CC(C)(C)N(Cc1ccccc1)N=O | 102% (inactive) |
| CC1(C)N=C(N)N=C(N)N1c1ccc(OCCCCOc2ccc(S(=O)(=O)F)cc2)c(Cl)c1 | 11.3% (inactive) |
| CN1CCN(C(=O)COc2ccc(/C=C3\CC4C5CC=C6CC(Cl)CCC6(C)C5CCC4(C)C3=O)cc2)CC1 (stereo not given) | 88.2% (inactive) |
| O=C1NC(=O)C(CN2C(=O)C3(c4ccccc42)[C@H](Cl)C(=O)N3c2ccccc2)C(=O)N1 (stereo not given in full) | 121% (inactive) |
| CC(=O)O[C@@H]1C2=C(C)C3(CC3)[C@@](C)(O)C(=O)C2=C[C@@]1(C)CO | 4.18% (active) |
| COc1ccc(-c2ccc(OC)c(OC)c2OC)cc1 | 16.2% (inactive) |
